Compounds without any hit were thinned out: in the full panel of roughly 83,000, 20% have a hit.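 A percent growth of 40 corresponds to 60% growth inhibition; 0 means no net growth; -100 means all cells died. Active threshold: below 10.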 Calls of active or inactive are those of the source.
Assays:
Experiment in all cases: NCI-60 one-dose screen, 48 h (100 = growth as untreated, 0 = no growth, -100 = all killed)
Settings in all cases: 10 µM
[1] = tested on: T-47D breast
[2] = tested on: BT-549 breast
[3] = tested on: MDA-MB-435 melanoma
[4] = tested on: SW-620 colon
[5] = tested on: MCF7 breast
[6] = tested on: HCT-116 colon
[7] = tested on: HCC-2998 colon
[8] = tested on: KM12 colon

Measured: growth

COc1cc(OC)cc(-c2n/c(=C\c3c(O)[nH]c4ccc(OC)cc34)cc3c2=Nc2ccccc2-3)c1
inactive: [1] 109% | [2] 92.3% | [3] 67.2% | [4] 46.9% | [6] 13.7% | [7] 22.2%
active: [5] -64.9% | [8] -49.8%

COc1ccccc1NC1=C(N2CCCCC2)C(=O)c2ccccc2C1=O
inactive: [1] 77.4% | [2] 94.2% | [3] 93.2% | [4] 93.4% | [5] 74.8% | [6] 78.1% | [7] 91.7%

CCCCCC(=O)N1c2ccccc2NC2=C(C(=O)CC(c3ccc(OC)c(OC)c3)C2)C1c1ccc(C(F)(F)F)cc1 (stereo not drawn)
inactive: [1] 36.9% | [2] 75.9% | [3] 62.4% | [4] 68.8% | [5] 50.2% | [6] 39.3% | [7] 81.2%

COC(=O)CCCCCCCCC(C)c1ccc(C(C)=O)cc1 (stereo not drawn)
inactive: [1] 94.4% | [2] 130% | [3] 97.1% | [4] 103% | [5] 118% | [6] 110% | [7] 99.6% | [8] 103%

N=C(N)c1ccc(-c2ccc(-c3ccccc3)s2)cc1F
active: [1] -65.6% | [2] -96.8% | [3] -84.2% | [4] -85.4% | [5] -71.7% | [6] -91.8% | [7] -79.1% | [8] -86.1%

C=CCc1cc(Nc2c3ccc(Cl)cc3nc3ccc(OC)cc23)cc(CN(CC)CC)c1O
inactive: [2] 10.9% | [3] 15.5% | [4] 15.9% | [7] 24.2% | [8] 11.7%
active: [1] 0.233% | [5] 3.42% | [6] 5.97%

C#Cc1ccc(-n2c(/C=C/c3cc(OC)c(OC)c(OC)c3)nc3ncccc3c2=O)cc1
active: [3] -9.47%
inactive: [1] 58.9% | [2] 59.7% | [4] 49.1% | [5] 25% | [6] 54.2% | [7] 91%

COc1ccc(-c2nc(NC(=O)CS(=O)(=O)c3ccc(F)cc3)sc2C)cc1
inactive: [1] 33.2% | [2] 66.3% | [3] 75% | [4] 50.9% | [5] 57.9% | [6] 44.7% | [7] 47.4%

C=CCNCCCN1C(=O)c2ccc3c4c(ccc(c24)C1=O)C(=O)N(CCCNCC=C)C3=O
active: [1] -48.6% | [2] -82% | [3] -79% | [4] -54.1% | [5] -64.8% | [6] -16% | [7] -85.9% | [8] -69.3%

COc1cc(C(=O)n2nc(N)c3c(C)cc(C)nc32)cc(OC)c1OC
inactive: [1] 98.5% | [2] 79.7% | [4] 31.5% | [5] 45.3% | [6] 70.2% | [7] 95.6%
active: [3] -12.7%

CCOC(=O)c1c(C)n(-c2ccc(Cl)cc2)c2ccc(OC(=O)/C=C/c3ccccc3)cc12
active: [3] 9.43%
inactive: [1] 82.7% | [2] 82.2% | [4] 67% | [5] 59.6% | [6] 90.6% | [7] 102%

COc1ccc(-c2nc(-c3nc4ccc(C)cc4[nH]3)c3ccccn23)cc1
inactive: [1] 19.3% | [2] 68.1% | [3] 62.9% | [4] 61.2% | [5] 35% | [6] 41.1% | [7] 36.4%

COc1ccc(-c2nc(SCC(=O)c3ccc(Br)cc3)[nH]c(=O)c2C#N)cc1
inactive: [1] 93.9% | [2] 94.2% | [3] 100% | [4] 106% | [5] 100% | [6] 97.4% | [7] 104% | [8] 96.9%

Cn1cnc([N+](=O)[O-])c1/C=C1\Oc2ccc(Cl)cc2C1=O
inactive: [1] 85.1% | [2] 109% | [3] 86.2% | [4] 72% | [5] 40.2% | [6] 22.4% | [7] 97.4% | [8] 82.9%

COc1ccc(C2C=C(c3ccc(OC)c(OC)c3)N=C3SC=CN32)c(Br)c1 (stereo not drawn)
inactive: [1] 54.7% | [2] 62.5% | [4] 13.4% | [5] 12.7% | [7] 95% | [8] 31.5%
active: [3] 5.29% | [6] -78.2%

CN(C)CCCN(Cc1ccccc1O)C(=S)Nc1ccc(Cl)cc1
inactive: [1] 93.4% | [2] 105% | [3] 109% | [4] 100% | [5] 99% | [6] 108% | [7] 83.4% | [8] 105%

N=C(N)c1ccc(-c2ccc(-c3cccs3)s2)nc1
active: [7] -52.7%
inactive: [1] 43% | [2] 91% | [3] 44.5% | [4] 22.4% | [5] 17.8% | [6] 18.5%

Nc1c(CNCc2nnn(Cc3ccccc3)c2N)nnn1Cc1ccccc1
inactive: [1] 101% | [2] 105% | [3] 107% | [4] 95.9% | [5] 101% | [6] 103% | [7] 98.7% | [8] 98.3%

COc1ccc2c(=O)cc(C(Cl)(Cl)Cl)oc2c1
active: [1] 4.96% | [2] -11.9% | [3] -81% | [4] -2.53% | [5] -9.4% | [6] 4.23% | [7] -30%

CC(=O)[C@H]1CC[C@H]2[C@@H]3CC[C@@H]4CC=C(C=O)C[C@]4(C)[C@H]3CC[C@]12C
inactive: [1] 85.6% | [2] 85.8% | [3] 97.3% | [4] 106% | [5] 81.1% | [6] 87% | [7] 89.5% | [8] 104%

COc1cc(C2c3cc4c(cc3C(O)C(CO)C2CO)OCO4)cc(OC)c1OC (stereo not drawn)
inactive: [1] 45.7% | [2] 58.7% | [4] 19.6% | [5] 17.5% | [6] 23.1% | [7] 40.9% | [8] 16.1%
active: [3] -53.1%

Cc1cc(/C=C2\SC(=Nc3ccccc3)N(C3CCCC3)C2=O)c(C)n1-c1ccc(Cl)cc1
active: [1] -49.3% | [2] -57.6% | [3] -82.4% | [4] -61.6% | [5] -56.5% | [6] -50.5% | [7] -83.8%

Cc1cccc2c1O/C(=C\c1ncc([N+](=O)[O-])n1C)C2=O
active: [2] -53.7% | [3] -54.1% | [4] -11.6% | [5] 2.72% | [6] -66.6% | [7] -73.1% | [8] -50.6%
inactive: [1] 89.7%

Cc1ccc(S(=O)(=O)N2CCc3ccccc3CC2)cc1
inactive: [1] 63.1% | [2] 64.7% | [3] 101% | [4] 97.6% | [5] 60.7% | [6] 68.5% | [7] 91% | [8] 94.3%

C=CCNC(=S)NN
active: [5] 8.89% | [6] 6.82%
inactive: [1] 50.5% | [2] 99.2% | [3] 95.4% | [4] 85.5% | [7] 107% | [8] 98.6%

N#Cc1c2c([nH]c(=O)c1C(N)=O)CCCCC2
inactive: [1] 79.2% | [2] 100% | [3] 108% | [4] 101% | [5] 103% | [6] 91.8% | [7] 111% | [8] 106%

Fc1ccc2[nH]c3c(NCCCN4CCOCC4)ncnc3c2c1
inactive: [1] 54.6% | [2] 96.4% | [3] 88.3% | [4] 69.6% | [5] 84.7% | [6] 47.4% | [7] 75.4%

CCc1c(C(=O)NCc2c(O)ccc3cccc(O)c23)[nH]c(C)c1C(C)=O
inactive: [2] 34.5% | [3] 35.1% | [4] 68.7% | [5] 11.6% | [6] 42.3% | [7] 47.9% | [8] 31.2%
active: [1] 9.15%

COc1nc2c(c(=O)[nH]1)C(c1ccc(Oc3ccnc4cc(Cl)ccc34)c(OC)c1)C=C(c1cc(OC)c(OC)c(OC)c1)N2 (stereo not drawn)
inactive: [1] 89.8% | [2] 91.7% | [3] 111% | [4] 102% | [5] 102% | [6] 94% | [7] 97.6% | [8] 104%

N=C(N)c1ccc(-c2ccc(-c3ccccc3)s2)s1
active: [1] -66.9% | [3] -83.3% | [4] -71.1% | [5] -71.5% | [6] -62% | [7] -80.8%
inactive: [2] 88.9%

CNC(=O)c1cc(Oc2ccc(NC(=O)Nc3ccc(Cl)c(C(C)(C)C)c3)c(F)c2)ccn1
inactive: [1] 20.5% | [2] 47.2% | [3] 29.9% | [4] 69.2% | [5] 16% | [6] 19.7% | [7] 44.2% | [8] 20.9%

CCCc1c(CC)c(=N)c2ccccc2n1C
active: [3] 7.61%
inactive: [1] 73% | [2] 81.8% | [4] 57.8% | [5] 32% | [6] 27.7% | [7] 15.5%

COc1ccc(C(C)=O)cc1N1C(=O)C2C(C1=O)C1(c3ccccc3)C(=O)C2(c2ccccc2)C(c2ccc(C)cc2)=C1c1ccc(C)cc1 (stereo not drawn)
inactive: [1] 32.3% | [2] 38.4% | [3] 35.6% | [4] 27.1% | [5] 15.6% | [6] 24.3% | [7] 46.6%

COCCOC(=O)NC(=O)Nc1ccc(/C(=N/O)c2ccc(Cl)cc2)cc1
active: [3] 3.81% | [6] 4.17% | [7] -1.35%
inactive: [1] 62.5% | [2] 50.9% | [4] 29% | [5] 14.3% | [8] 11.7%
